According to PubChem BioAssay (NCI):
This is part of a sample that, as a whole, favours compounds with a hit. Of some 83,000 tested, about 20% had one in any assay.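 Compound tested at a single concentration for 48 hours in 96-well plates; a percent growth value below 10 was scored as active.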 Unmarked numbers belong to inactive results. Calls of active or inactive are those of the source.

These molecules were tested on DU-145 prostate (assay: NCI-60 one-dose screen, 48 h (100 = growth as untreated, 0 = no growth, -100 = all killed)). Conditions: 10 µM unless noted.
`CC(C)C1=NOC(=O)C1=Cc1cn(-c2ccccc2)nc1-c1ccccc1` was tested, and the growth was 80.8%. Molecule `CCN(CC)CCCNCc1cc(-c2ccccc2)nc2ccccc12` has a growth of 16.6%. With `CCOC(=O)CCC[P+](c1ccccc1)(c1ccccc1)c1ccccc1` the growth was 90%. Work on `Cc1cccc(C[C@H](NC(=O)Nc2ccc(Cl)cc2F)C(=O)N[C@@H]2C(=O)N3C[C@H](O)C[C@H]3C(=O)N3CCN(C)C[C@H]3C(=O)N[C@@H](C)C(=O)N3C[C@H](C)C[C@H]3C(=O)O[C@H]2C)c1` yielded a growth of 36.3%. Work on `COc1cc(C)cc2oc3oc(=O)c(C(=O)c4cc5cc(Br)ccc5o4)cc3c(=O)c12` yielded a growth of 113%. With `COc1ccc(CC(C#N)c2ccc(Cl)cc2)cc1` (stereo not drawn) the growth was 77.3%. Molecule `Clc1ccc(/C=N/Nc2nc3ccccc3s2)c(Cl)c1` has a growth of 97.9%. `Nc1nc(SCc2cccc([N+](=O)[O-])c2)c2[nH]cnc2n1` showed a growth of 104%. With `COC(=O)[C@]12CCC(C)(C)C[C@H]1C1=CC[C@@H]3[C@@]4(C)C/C(=C/c5cccnc5)C(=O)C(C)(C)[C@@H]4CC[C@@]3(C)[C@]1(C)CC2` the growth was 7.21% [100 µM] (active). Work on `Cn1cc(-c2nnc(-c3cn(C)c4ncccc34)o2)c2ccccc21` yielded a growth of 60%. `Cc1ccc(C2=C/C(=C/c3ccc(Br)cc3)C(=O)N2CCc2ccc(S(N)(=O)=O)cc2)cc1` was tested, and the growth was 104%. In the case of `COc1ccc2nc3cc(Cl)ccc3c(Nc3ccc(O)cc3)c2c1`, the growth is reported as 48.4%. Molecule `CCCCN(CC)CC(CC)Nc1cc(OC)cc2cccnc12` (stereo not drawn) has a growth of 110%. With `O=C(Nc1cccc2ccccc12)c1cc2ccccc2cc1O` the growth was 25.7%. Molecule `C=C(C)[C@@H]1CC[C@]2(COCCC#N)CC[C@]3(C)[C@H](CC[C@@H]4[C@@](C)(CCCNCCC#N)[C@H](C(=C)C)CC[C@]43C)[C@@H]12` has a growth of 46.4% [100 µM]. `Cc1ccc(-c2cn(C/C=C3\C=CN(S(=O)(=O)c4ccccc4)CC3)nn2)cc1` gave a growth of 118%. In the case of `CN(C)c1ccc(-c2ccc(-c3ccc(C(=N)N)cc3)s2)cc1`, the growth is reported as -88.4% (active). In the case of `CCOC(=O)c1nn(C2CCCCO2)c2ccc(NC(=O)CN3CCOCC3)cc12` (stereo not drawn), the growth is reported as 107%. In the case of `Cn1cc(-c2noc(-c3cn(C)c4ncc(Br)cc34)n2)c2cc(Cl)ccc21`, the growth is reported as 87%. `Cc1cc2c(C(C)C)c(O)c(O)c(C=NCc3ccoc3)c2c(O)c1-c1c(C)cc2c(C(C)C)c(O)c(O)c(C=NCc3ccco3)c2c1O` was tested, and the growth was 49.1%. In the case of `Cc1cccc(C[C@H](NC(=O)Nc2ccc(C)cc2F)C(=O)N[C@@H]2C(=O)N3C[C@H](O)C[C@H]3C(=O)N3CCN(C)C[C@H]3C(=O)N[C@@H](C)C(=O)N3C[C@H](C)C[C@H]3C(=O)O[C@H]2C)c1`, the growth is reported as 38.4%. In the case of `COc1cc2c(c(Br)c1N)-c1cc(Br)c(N)cc1C2=O`, the growth is reported as 79.1%. In the case of `CCN(CC)CCSC(=O)C(O)(c1ccccc1)C1CCCC1` (stereo not drawn), the growth is reported as 95.6%. Work on `CCN(CC)CCCOc1ccc2c(c1)O/C(=C\c1cccc(OC)c1)C2=O` yielded a growth of 86.8%. With `CCOC(=O)/C(C#N)=C(\C)CCc1ccccc1` the growth was 132%. With `O=C(CCN1CCCCC1)c1ccc(Cl)cc1` the growth was 106%. With `C[C@H]1[C@H](C)CC[C@]2(C(=O)O)CC[C@]3(C)C(=CC[C@@H]4[C@@]5(C)C/C(=C/c6ccco6)C(=O)C(C)(C)[C@@H]5CC[C@]43C)[C@H]12` the growth was -73.1% [100 µM] (active). Molecule `Cc1ccc(NC(=O)N[C@@H](Cc2cc(F)cc(F)c2)C(=O)N[C@@H]2C(=O)N3CCC[C@H]3C(=O)N3CCOC[C@H]3C(=O)N[C@@H](C)C(=O)N3C[C@H](C)C[C@H]3C(=O)O[C@H]2C)cc1` has a growth of 31.2%. For `CCCCOC(=O)c1c(C)[nH]c(/C=C2\N=C(c3ccc[nH]3)C=C2OC)c1C`, the growth was 18.5%. With `O=C(O)c1cn(C2CC2)c2cc(N3CCN(Cc4cc(Cl)ccc4O)CC3)c(F)cc2c1=O` the growth was 95.2%. For `C[n+]1cccc(NC(=O)c2ccc3ccc4ccc(C(=O)Nc5ccc[n+](C)c5)nc4c3n2)c1`, the growth was 9.79% (active). `O=c1cc(-c2ccccc2)oc2cc(OCc3cn(Cc4ccc(F)cc4)nn3)cc(O)c12` gave a growth of 65.8% [100 µM]. With `CCc1ccc(NC(=O)N[C@@H](Cc2cc(F)cc(F)c2)C(=O)N[C@@H]2C(=O)N3C[C@H](O)C[C@H]3C(=O)N3CCOC[C@H]3C(=O)N[C@@H](C)C(=O)N3C[C@H](C)C[C@H]3C(=O)O[C@H]2C)cc1` the growth was 42.6%.
